In the library only some 0.71% were active in any assay of this set; here they are far more common.
CD11b adhes inh: CD11b/CD18-fibrinogen binding inhibition; 93,000 compounds, 0.54% hits; K562 CD11b/CD18 adhesion to fibrinogen, ATPlite luminescence; Mn2+ added to activate the integrin; AID 1497; inhibition, % at 10 µM;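 active = primary inhibition of 50% or more at 10 µM, then 40% or more on retest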
Target sequence (P05107 whole entry, looked up, other chains not shown): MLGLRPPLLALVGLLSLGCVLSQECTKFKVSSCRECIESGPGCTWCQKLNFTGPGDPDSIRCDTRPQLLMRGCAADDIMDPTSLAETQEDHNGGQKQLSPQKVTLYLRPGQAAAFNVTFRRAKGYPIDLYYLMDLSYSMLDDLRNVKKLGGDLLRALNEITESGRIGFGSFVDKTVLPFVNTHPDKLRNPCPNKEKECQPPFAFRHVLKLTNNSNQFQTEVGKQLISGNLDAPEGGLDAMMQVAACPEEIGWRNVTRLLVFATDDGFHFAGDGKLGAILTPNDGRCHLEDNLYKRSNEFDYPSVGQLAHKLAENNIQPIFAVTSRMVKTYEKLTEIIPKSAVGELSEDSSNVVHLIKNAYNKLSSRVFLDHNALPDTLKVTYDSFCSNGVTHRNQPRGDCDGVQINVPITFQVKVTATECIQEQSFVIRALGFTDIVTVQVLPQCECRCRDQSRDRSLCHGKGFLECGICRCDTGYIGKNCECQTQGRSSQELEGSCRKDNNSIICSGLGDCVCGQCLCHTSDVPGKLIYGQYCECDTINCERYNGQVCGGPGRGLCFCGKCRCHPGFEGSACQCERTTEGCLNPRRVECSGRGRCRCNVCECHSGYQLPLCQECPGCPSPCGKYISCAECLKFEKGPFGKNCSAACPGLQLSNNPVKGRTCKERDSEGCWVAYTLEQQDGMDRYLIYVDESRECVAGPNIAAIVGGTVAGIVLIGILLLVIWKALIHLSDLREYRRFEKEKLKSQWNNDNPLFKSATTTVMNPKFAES
CD11b adhes enh: enhancers of human CD11b/CD18 binding to fibrinogen; K562 CD11b/CD18 adhesion to fibrinogen, ATPlite luminescence; activation, % at 10 µM; 93,000 compounds, 0.07% hits;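 active = 10 µM primary screen giving 50% or more activity, confirmed by 40% or more on retest at that dose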
sdo1 growth: restores growth of sdo1-depleted yeast. S. cerevisiae sdo1-depleted JHY4D growth rescue, OD600 30 h; stronger effect = higher value; pdr5 snq2 efflux-pump mutant strain. z-score at 10 µM. 140,000 compounds, 0.21% hits. AID 817;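 active = z-score above 3 at both the 24 hr and the 30 hr optical density reads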;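 also: z-score against mean and SD of all compound wells on the same plate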
Phagocytosis inh: blocks phagocytosis by macrophages | J774A.1 macrophage IgG-bead phagocytosis, imaging | inhibition, % at 5 µM | 110,000 compounds, 0.07% hits | AID 1029;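 active = inhibition above the mean of the plate negative controls plus 5 SD, cut at about 13% in these data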;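 also: phagocytic index as fraction of beads internalized from green versus red external bead signal; plate controls were DMSO negative control for no effect and cytochalasin-D positive control for full effect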
sdo1 rescue conf: SDO1-depleted yeast growth rescue confirmation; AID 949; S. cerevisiae JHY4D (SDO1-depleted) growth rescue, OD600, 30 h; stronger effect = higher value; efflux-deficient strain, SNQ2 and PDR5 mutated; shares compounds with sdo1 growth; OD recovery (test concentration not listed); 440 compounds, 44% hits;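 active = yeast growth recovered at 30 hours, either rising with dose fitted slope above 0.001 or with average optical density gain above 0.07, some results past the limit were not filed as active; inactive = growth falling with dose or no effect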;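 also: gain in OD600 from 0 h to 30 h averaged across all seven doses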
Numbers without * were called inactive; · = no result given; [ ] = dose if it differs, or a comment.

SMILES	CD11b adhes inh	CD11b adhes enh	sdo1 growth	Phagocytosis inh	sdo1 rescue conf
CCOC(=O)CCc1c(C)nc2ncnn2c1C	·	·	0.79	·	·
CCn1c(O)c(N=NC2=NC(=O)CS2)c2ccccc21	·	·	16*	·	0.079
CC1=NOC(=O)/C1=C\c1ccc(-c2cc(Cl)ccc2Cl)o1	30	-6	-0.98	2	·
COc1cccc(CC2CC(=O)N(CCc3ccc4c(c3)OCO4)C2=O)c1 (centres undefined)	4	-2	5.3*	1	0.088*
CC(OC(=O)c1c2c(nc3ccccc13)/C(=C\c1ccc3c(c1)OCO3)CCC2)C(=O)Nc1ccc(S(N)(=O)=O)cc1 (centres undefined)	·	·	1.5	-13	0.085*
Cc1nc2ncnn2c(C)c1CCC(=O)O	-6	4	3.9*	-1	0.099*
Cc1cc(NC(=O)c2c(Br)c(C)nn2C)no1	·	·	0.3	-2	·
Cc1cc(C)c(-c2csc(NC(=O)COC(=O)c3ccc4c(c3)OCO4)n2)c(C)c1	·	·	0.97	0	0.054
O=C(CCN1CCN(Cc2ccccc2)CC1)Nc1nccs1	·	·	0.21	·	·
COc1cc(OC)cc(-c2nnc(SCC(=O)N3CCCCC3)o2)c1	-2	0	-1.3	0	·
CCN(CC)S(=O)(=O)c1ccc(Cc2ncc(C(F)(F)F)cc2Cl)s1	-12	-3	12*	-1	0.076*
O=C(NCc1cccs1)c1nc2ncccn2n1	-14	-3	3*	0	0.032
Cc1ccc(N2C(=O)CC(Sc3ncn[nH]3)C2=O)cc1C (centres undefined)	-3	-2	-2.4	2	·
Cc1nc2c(cnn2-c2ccccc2Cl)c(=O)n1-c1ccc(N2CCC(C)CC2)cc1	-6	-3	-1.2	0	·
COc1cccc(NC(=S)NNC(=O)C(C)n2nc(C)c([N+](=O)[O-])c2C)c1 (centres undefined)	·	·	4*	·	0.063
CCOc1ccc(C2c3c(oc4ccccc4c3=O)C(=O)N2CCCN2CCOCC2)cc1OCC (centres undefined)	-8	11	2.5	-1	0.061
COC(=O)C1=C(C)NC(C)=C(C(=O)OC)C1C(=O)OCC(=O)N1c2ccccc2CC1C (centres undefined)	1	-4	1.2	·	·
Cc1cc(S(=O)(=O)NCC(C)C)ccc1OCC(=O)NCC1CCCO1 (centres undefined)	·	·	7.8*	-1	0.069
CCOc1ncccc1C(=O)OCC(=O)Nc1ccc(-c2nc3ccc(C)cc3s2)cc1	·	·	0.5	-1	0.035
C=CCn1c(O)c(N=NC(=O)OCC)c2ccccc21	·	·	0.17	-17	·
CCc1ccc(OCc2nnc(SCC(=O)N3CCN(c4ccccc4)CC3)o2)cc1	·	·	-0.63	·	·
Nc1c(N2CCOCC2)cc(Cl)c2nonc12	-6	-7	6*	-1	0.031
Cc1ccc(Cl)cc1NC(=O)CSC(N)=O	-14	-5	-2.7	-1	·
CCOC(=O)C1CCCN(C(=O)Nc2cccc(Cl)c2)C1 (centres undefined)	2	4	2.3	-2	0.065
CCC(C)[C@@H](NC(=O)OC(C)(C)C)c1nnc(S(=O)(=O)Cc2cccc(C)c2)o1 (some centres undefined)	4	0	5.6*	-1	0.11*
SMILES	CD11b adhes inh	CD11b adhes enh	sdo1 growth	Phagocytosis inh	sdo1 rescue conf
COc1ccc2c(-c3cc4ccc(OCc5ccc(F)cc5)cc4oc3=O)cc(=O)oc2c1	·	·	16*	-7	0.032
Cc1cccc(NC(=O)c2ccccc2O)c1C	47	-6	-0.56	-2	·
CC(=O)NC(NC(=S)Nc1ccc(N=Nc2ccccc2)cc1)C(Cl)(Cl)Cl (centres undefined)	·	·	0.37	·	·
CC(C)(C)NC(=O)NC(=O)COc1ccccn1	-6	6	3.2*	-2	0.056
COC(=O)C1(C(=O)OC)NOC2C(=O)N(c3ccccc3)C(=O)C21 (centres undefined)	-16	1	7.8*	-1	0.092*
CSc1ccccc1NC(=O)COc1ccc(Cl)cc1Cl	-10	5	-0.99	2	·
CN(C)CCNS(=O)(=O)c1ccc(N2CCN(c3ccc(F)cc3)CC2)c([N+](=O)[O-])c1	·	·	-0.07	0	·
O=c1c2[nH]c3ccccc3c2ncn1CCC1=CCCCC1	-7	0	0.34	-1	·
CN(C)CCCNCCNC(=O)/C=N\O	1	-1	1.4	-5	·
COC(=O)c1sccc1NC(=O)c1ccc(OC)c(OC)c1	4	-5	1.4	2	0.047
Cc1nc2nc(C)c(CCC(=O)NC(C)c3ccc4c(c3)OCCO4)c(C)n2n1 (centres undefined)	·	·	2	·	0.038
COc1ccc2c(c1)CCc1c(C(=O)Nc3ccc(OC)c(OC)c3)noc1-2	-3	3	0.33	1	·
COc1ccc(C2C(=O)N(C3CCCCC3)CC(=O)N2CC2COc3ccccc3O2)cc1 (centres undefined)	·	·	-0.96	·	·
C=CC[C@@H]1Cc2c(Br)ccc(Br)c2[C@@H](CC=C)N1	·	·	6.5*	-2	0.1*
CCOc1ccc(C(=O)Nc2cc(-c3nc4ccccc4[nH]3)ccc2Cl)cc1[N+](=O)[O-]	·	·	-0.94	-9	·
Cc1ccc(S(=O)(=O)/N=C2/C=C(Sc3ncn[nH]3)C(=O)c3ccccc32)cc1	·	·	-0.92	-6	·
Cc1c(NC(=O)c2ncn[nH]2)cccc1-c1nc2ccccc2s1	28	49	0.6	-2	·
Cn1c(=O)[nH]c(=O)c2c1nc(N1CCCC1)n2CCCSc1nnnn1-c1ccccc1	·	·	2.4	·	0.1
Cc1ccc(-c2nn3c(C)nnc3s2)cc1NC(=O)c1ccc(-c2ccc(Cl)cc2Cl)o1	8	38	-0.82	-1	·
COC(=O)c1c(C)[nH]c(C(=O)/C=C/c2cccc(Cl)c2)c1C	3	2	11*	-4	0.052
Cn1c(=O)[nH]c(=O)c2c1ncn2CCCc1ccccc1	·	·	0.01[11.8 µM]	·	·
Cc1ccc2nsnc2c1S(=O)(=O)N1CCOCC1	37	-2	0.08	·	·
COc1cccc(NC(=O)Nc2ccc3c(c2)nnn3C)c1	·	·	0.2	·	0.079*
COc1ccc2c(c1)sc(N)[n+]2Cc1cc(C)cc2cccnc12	45	10	9.7*	22	0.065
COc1cc(OC)cc(-c2nnc(SCC(=O)N3CCOCC3)o2)c1	13	-3	3.7*	1	0.072*
CCc1ccc(C2C(C(=O)O)c3ccccc3C(=O)N2C)cc1 (centres undefined)	8	-3	-0.67	-3	·
Cc1cc(C)nc(Nc2ncc(O)n2-c2ccc(C)c(C)c2)n1	-7	-1	5.9*	2	0.077*
CCCCCCC1CCC(C(=O)NC(CCSC)C(=O)NC(C(=O)OC)C(C)C)CC1 (centres undefined)	-2	5	-0.93	0	·

From PubChem
